Activity calls are given as the source filed them. Rule for the calls: active = hit-call score of the fitted dose curve at least 0.9, where 1 is the maximum; inactive = score below 0.9.

As usually defined, the AC50 is the midpoint of the concentration-response curve, whichever way the signal moves.

Assay [1] in a line: ATG_CRE_CIS: Attagene CIS-FACTORIAL HepG2 Assay for human cAMP Responsive Element (CRE) binding protein 3 (AID 2282926). The conditions noted are these: HepG2 CRE cis-reporter, Attagene multiplexed mRNA; actives raise or lower the signal. An outline of the steps:
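Induced reporter mRNA from a CRE cis element, measured in HepG2 among many multiplexed units at 24 h. Detection used RT-PCR plus capillary electrophoresis of fluorescent fragments; DMSO served as negative control.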

The target in assay [2] is CCAAT/enhancer-binding protein beta (Homo sapiens) (UniProt P17676). Nature of the assay: ATG_C_EBP_CIS: Attagene CIS-FACTORIAL HepG2 Assay for human CCAAT/Enhancer Binding Protein (C/EBP) beta (AID 2282927). As to conditions: HepG2 Attagene cis-factorial transcription factor reporter; actives raise or lower the signal. An outline of the steps:
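Following a 24 h incubation with test chemical, transfected HepG2 cells yielded RNA whose reporter transcripts were quantified by RT-PCR and fluorescent capillary electrophoresis, with DMSO serving as baseline for bidirectional fitting.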

A short description of assay [3]: ATG_CMV_CIS: Attagene CIS-FACTORIAL HepG2 Assay for human CMV (Internal Marker) (AID 2282928).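 Note: endpoint acts as a background internal control marker rather than a target.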 As to conditions: HepG2 CMV promoter reporter, transcription factor profiling; actives raise or lower the signal. The gist of the method: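 24 h chemical treatment, HepG2 with transient multi-reporter transfection; RNA → oligo(dT) RT → PCR → 6-FAM extension → HpaI digest → CE fluorescence. Bidirectional fit, DMSO negative control.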

Assay [4] has as its target Aryl hydrocarbon receptor (Homo sapiens) (UniProt P35869). Nature of the assay: ATG_Ahr_CIS: Attagene CIS-FACTORIAL HepG2 Assay for human Aryl Hydrocarbon Receptor (Ahr) (AID 2282930). The conditions noted are these: HepG2 AhR cis-factorial reporter transcription; actives raise or lower the signal. The gist of the method:
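Values derive from bidirectional fitting against DMSO negative control. Underlying signal: cis-element reporter mRNA in transiently transfected HepG2, harvested 24 h post-dose and measured by RT-PCR plus capillary electrophoresis.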

The nature of assay [5]: ATG_AP_1_CIS: Attagene CIS-FACTORIAL HepG2 Assay for human Activator Protein 1 (AP-1) (AID 2282931). As to conditions: HepG2 Attagene cis-factorial AP-1 reporter mRNA; actives raise or lower the signal. An outline of the steps:
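Transient MRTU transfection of HepG2 → 24 h chemical treatment → RNA isolation, RT-PCR, 6-FAM labelling, HpaI digest → capillary electrophoresis. Fit: bidirectional, DMSO negative control.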

Assay [6] is described as follows: ATG_AP_2_CIS: Attagene CIS-FACTORIAL HepG2 Assay for human Activator Protein 2 (AP-2) (AID 2282932). The conditions noted are these: HepG2 AP-2 cis-reporter, Attagene transcription factor profiling; actives raise or lower the signal. The gist of the method: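 Assay in transfected HepG2 with promoter-regulated reporters, 24 h incubation after dosing. Signal is reporter mRNA fluorescence (RT-PCR, capillary electrophoresis), analysed for both increases and decreases relative to DMSO controls.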

Assay [7] in a line: ATG_BRE_CIS: Attagene CIS-FACTORIAL HepG2 Assay for human Bone Morphogenetic Protein (BMP) Response Element (BRE) (AID 2282933). As to conditions: HepG2 BMP response element reporter, Attagene transcription factor profiling; actives raise or lower the signal. An outline of the steps: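 HepG2 cells transiently transfected with multiplexed cis-element reporter units were dosed with chemical for 24 h. Reporter mRNA was measured by RT-PCR with fluorescent labelling, HpaI digestion and capillary electrophoresis; bidirectional fitting relative to DMSO.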

Assay [8] deals with Retinoic acid receptor alpha (Homo sapiens) (UniProt P10276). Put plainly: ATG_DR5_RAR_CIS: Attagene CIS-FACTORIAL HepG2 Assay for human Retinoic Acid Receptor Alpha (RARE), DR5 submotif (AID 2282934). The conditions noted are these: HepG2 Attagene cis-factorial RARE DR5 reporter, mRNA; actives raise or lower the signal. An outline of the steps:
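Endpoint fitted in both directions relative to DMSO as negative control. It reflects DR5 cis-element reporter mRNA induction in transiently transfected HepG2 cells, measured 24 h after dosing through RT-PCR and fluorescent capillary electrophoresis.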

Assay [9] has as its target Transcription factor E2F1 (Homo sapiens) (UniProt Q01094). Put plainly: ATG_E2F_CIS: Attagene CIS-FACTORIAL HepG2 Assay for human E2F Transcription Factor 1 (AID 2282935). As to conditions: HepG2 Attagene cis-reporter, E2F reporter RNA transcripts; actives raise or lower the signal. The gist of the method: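 In this cis-factorial format, endogenous factor activity drives transfected reporters in HepG2; transcripts collected at 24 h are quantified by fluorescence after RT-PCR and capillary separation.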

Assay [10] in a line: ATG_E_Box_CIS: Attagene CIS-FACTORIAL HepG2 Assay for human Enhancer Box (E-box) (AID 2282936). The conditions noted are these: HepG2 E-box cis-reporter transcription, actives raise or lower the signal. An outline of the steps: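 Measured 24 h post-dosing in HepG2 cells transfected with multiple cis-regulated reporter units, signal being reporter mRNA induction detected by fluorescent RT-PCR with capillary electrophoresis; gain or loss fitted against DMSO.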

The nature of assay [11]: ATG_M_61_CIS: Attagene CIS-FACTORIAL HepG2 Assay for M61 Transcription Factor (Internal Marker) (AID 2282937). The conditions noted are these: HepG2 Attagene CIS-FACTORIAL M61 internal marker reporter; actives raise or lower the signal. An outline of the steps:
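Human liver HepG2, transient MRTU transfection (cis promoter elements), 24 h compound. Total RNA → oligo(dT) RT → PCR → FAM label → HpaI → CE. Internal background marker; bidirectional fitting, DMSO = baseline.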

Assay [12] in a line: ATG_EGR_CIS: Attagene CIS-FACTORIAL HepG2 Assay for human Early Growth Response 1 (EGR1) (AID 2282938). As to conditions: HepG2 Attagene CIS-FACTORIAL EGR reporter mRNA; actives raise or lower the signal. An outline of the steps: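 Transient transfection of human HepG2 with multiple cis-regulated reporter units, chemical exposure 24 h, total RNA isolated. Reverse transcription, PCR, fluorescent labelling and capillary electrophoresis quantify reporter transcripts; activity fitted bidirectionally against DMSO.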

Assay [13] in a line: ATG_M_19_CIS: Attagene CIS-FACTORIAL HepG2 Assay for M19 Transcription Factor (Internal Marker) (AID 2282939). The conditions noted are these: HepG2 Attagene CIS-FACTORIAL M19 internal marker reporter; actives raise or lower the signal. An outline of the steps: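 HepG2 cells transiently transfected with cis-regulated multiple reporter transcription units were dosed for 24 h; reporter mRNA was quantified by RT-PCR, 6-FAM primer-extension labelling, HpaI digestion and capillary electrophoresis, with bidirectional fitting against DMSO baseline.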

Assay [14] in a line: ATG_Ets_CIS: Attagene CIS-FACTORIAL HepG2 Assay for human Erythroblast Transformation Specific (ETS) (AID 2282941). The conditions noted are these: HepG2 ETS cis-reporter transcription, actives raise or lower the signal. An outline of the steps: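 Cis-regulated reporter mRNA induction in HepG2 (transient transfection), 24 h exposure, RT-PCR plus capillary electrophoresis detection; DMSO serves as negative control and baseline.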

The nature of assay [15]: ATG_FoxO_CIS: Attagene CIS-FACTORIAL HepG2 Assay for human Forkhead box O (FoxO) (AID 2282943). The conditions noted are these: HepG2 Attagene cis-reporter, FoxO element, mRNA; actives raise or lower the signal. An outline of the steps:
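Values reflect reporter mRNA induction or loss in HepG2 cells 24 h post-dosing, fitted bidirectionally with DMSO as negative control and baseline. Detection used RT-PCR and fluorescence capillary electrophoresis.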

The nature of assay [16]: ATG_GATA_CIS: Attagene CIS-FACTORIAL HepG2 Assay for human GATA Binding Protein (AID 2282944). The conditions noted are these: HepG2 GATA cis-element reporter, Attagene multiplex mRNA; actives raise or lower the signal. An outline of the steps: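 HepG2 cells transiently transfected with multiplexed cis-element reporter units reflecting endogenous transcription factor activity; reporter mRNA measured after 24 h dosing by RT-PCR, 6-FAM labeling, HpaI digestion and capillary electrophoresis. Bidirectional fitting versus DMSO baseline.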

The nature of assay [17]: ATG_GLI_CIS: Attagene CIS-FACTORIAL HepG2 Assay for human Zinc Finger Protein GLI1 (AID 2282945). As to conditions: HepG2, Attagene cis-factorial reporter mRNA, GLI element; actives raise or lower the signal. An outline of the steps: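 HepG2 cells transiently transfected with cis-promoter multiplexed reporter units report endogenous transcription factor activity. After 24 h chemical exposure, reporter mRNA was quantified by RT-PCR, 6-FAM labelling, HpaI digestion and capillary electrophoresis, with bidirectional fitting against DMSO.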

Assay [18] in a line: ATG_DR4_LXR_CIS: Attagene CIS-FACTORIAL HepG2 Assay for human Liver X Receptor (LXR), DR4 submotif (AID 2282929). The conditions noted are these: HepG2 Attagene DR4 cis-reporter, mRNA transcription; actives raise or lower the signal. An outline of the steps:
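HepG2, transient MRTU transfection, cis-element (DR4) promoter; 24 h compound exposure; total RNA → oligo(dT) RT → PCR → 6-FAM primer extension → HpaI cut → CE. Gain/loss vs DMSO, bidirectional fit.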

The target in assay [19] is Hepatocyte nuclear factor 3-beta (Homo sapiens) (UniProt Q9Y261). Put plainly: ATG_FoxA2_CIS: Attagene CIS-FACTORIAL HepG2 Assay for human Forkhead box A2 (FOXA2) (AID 2282942). As to conditions: HepG2 cis-reporter transcription factor activity, 24 h; actives raise or lower the signal. The gist of the method: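 Transient MRTU transfection of HepG2 liver cells; 24 h treatment; total RNA → oligo(dT) RT → PCR → FAM primer extension → HpaI cut → CE. Bidirectional fit vs DMSO.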
Hepatocyte nuclear factor 3-beta (Homo sapiens), sequence (Q9Y261 whole entry, looked up): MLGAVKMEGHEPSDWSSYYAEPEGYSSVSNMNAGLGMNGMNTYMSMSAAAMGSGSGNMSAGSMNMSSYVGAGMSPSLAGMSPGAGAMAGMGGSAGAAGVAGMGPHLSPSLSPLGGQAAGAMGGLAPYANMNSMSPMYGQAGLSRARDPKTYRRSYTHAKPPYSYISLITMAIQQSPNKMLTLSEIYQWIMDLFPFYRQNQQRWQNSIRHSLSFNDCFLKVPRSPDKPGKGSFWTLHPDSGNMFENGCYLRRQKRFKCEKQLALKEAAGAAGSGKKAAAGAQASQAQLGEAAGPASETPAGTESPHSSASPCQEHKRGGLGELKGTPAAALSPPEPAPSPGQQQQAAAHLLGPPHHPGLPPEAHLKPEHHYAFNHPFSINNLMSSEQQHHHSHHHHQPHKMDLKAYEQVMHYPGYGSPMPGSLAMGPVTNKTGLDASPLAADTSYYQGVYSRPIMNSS

Assay [20] addresses Bile acid receptor (Homo sapiens) (UniProt Q96RI1). Nature of the assay: ATG_IR1_CIS: Attagene CIS-FACTORIAL HepG2 Assay for human Nuclear Receptor Subfamily 1 Group H Member 4 (NR1H4), IR1 submotif (AID 2282946). As to conditions: IR1 reporter transcription, actives raise or lower the signal. The gist of the method: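 Readout: reporter transcript levels by RT-PCR with fluorescent capillary electrophoresis, from HepG2 cells transiently transfected with multiplexed cis-regulated reporters and dosed 24 h. Gain- or loss-of-signal fitted versus DMSO negative control.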

Aryl hydrocarbon receptor (Homo sapiens), sequence (P35869 whole entry, looked up): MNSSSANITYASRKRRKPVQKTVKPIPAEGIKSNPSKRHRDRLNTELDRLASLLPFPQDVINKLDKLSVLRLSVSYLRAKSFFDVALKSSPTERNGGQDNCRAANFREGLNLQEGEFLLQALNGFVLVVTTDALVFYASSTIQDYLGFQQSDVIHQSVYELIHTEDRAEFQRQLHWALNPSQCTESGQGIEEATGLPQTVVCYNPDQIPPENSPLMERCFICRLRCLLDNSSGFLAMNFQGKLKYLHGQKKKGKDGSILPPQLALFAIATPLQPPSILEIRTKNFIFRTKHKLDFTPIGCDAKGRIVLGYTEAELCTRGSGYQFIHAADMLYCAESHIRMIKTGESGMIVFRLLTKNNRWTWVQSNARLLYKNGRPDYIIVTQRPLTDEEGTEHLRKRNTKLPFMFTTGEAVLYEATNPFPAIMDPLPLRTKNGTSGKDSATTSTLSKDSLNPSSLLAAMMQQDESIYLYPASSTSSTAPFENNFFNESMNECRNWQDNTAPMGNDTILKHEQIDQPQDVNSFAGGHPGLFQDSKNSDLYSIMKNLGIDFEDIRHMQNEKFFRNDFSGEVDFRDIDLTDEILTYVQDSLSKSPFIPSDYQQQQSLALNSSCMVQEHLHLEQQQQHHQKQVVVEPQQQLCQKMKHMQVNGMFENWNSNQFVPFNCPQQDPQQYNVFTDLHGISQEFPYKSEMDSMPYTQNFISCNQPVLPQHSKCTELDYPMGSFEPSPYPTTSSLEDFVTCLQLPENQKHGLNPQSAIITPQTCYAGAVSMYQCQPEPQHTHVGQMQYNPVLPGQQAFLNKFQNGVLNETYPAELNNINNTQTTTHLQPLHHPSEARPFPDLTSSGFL
CCAAT/enhancer-binding protein beta (Homo sapiens), sequence (P17676 whole entry, looked up): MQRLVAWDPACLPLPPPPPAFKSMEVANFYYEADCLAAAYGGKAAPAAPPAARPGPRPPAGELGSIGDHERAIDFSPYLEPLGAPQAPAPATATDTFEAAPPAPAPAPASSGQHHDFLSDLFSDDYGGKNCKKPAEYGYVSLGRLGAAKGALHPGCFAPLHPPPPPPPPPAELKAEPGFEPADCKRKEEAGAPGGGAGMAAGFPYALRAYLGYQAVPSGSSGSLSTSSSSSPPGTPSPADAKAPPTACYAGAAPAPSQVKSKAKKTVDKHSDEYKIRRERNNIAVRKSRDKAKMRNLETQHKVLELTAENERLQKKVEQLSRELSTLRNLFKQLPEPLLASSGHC
Transcription factor E2F1 (Homo sapiens), sequence (Q01094 whole entry, looked up): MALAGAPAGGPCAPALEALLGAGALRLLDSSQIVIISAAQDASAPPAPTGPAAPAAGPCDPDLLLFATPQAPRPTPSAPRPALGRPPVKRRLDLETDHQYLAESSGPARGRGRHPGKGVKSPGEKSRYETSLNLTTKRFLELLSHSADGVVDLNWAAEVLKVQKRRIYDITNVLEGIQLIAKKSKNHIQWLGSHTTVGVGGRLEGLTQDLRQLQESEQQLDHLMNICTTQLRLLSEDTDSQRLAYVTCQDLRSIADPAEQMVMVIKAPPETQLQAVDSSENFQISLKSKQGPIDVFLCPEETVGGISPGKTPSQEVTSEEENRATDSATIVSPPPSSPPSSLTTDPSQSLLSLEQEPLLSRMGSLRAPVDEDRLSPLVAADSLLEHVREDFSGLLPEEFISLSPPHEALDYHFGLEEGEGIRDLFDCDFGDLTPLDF
Bile acid receptor (Homo sapiens), sequence (Q96RI1 whole entry, looked up): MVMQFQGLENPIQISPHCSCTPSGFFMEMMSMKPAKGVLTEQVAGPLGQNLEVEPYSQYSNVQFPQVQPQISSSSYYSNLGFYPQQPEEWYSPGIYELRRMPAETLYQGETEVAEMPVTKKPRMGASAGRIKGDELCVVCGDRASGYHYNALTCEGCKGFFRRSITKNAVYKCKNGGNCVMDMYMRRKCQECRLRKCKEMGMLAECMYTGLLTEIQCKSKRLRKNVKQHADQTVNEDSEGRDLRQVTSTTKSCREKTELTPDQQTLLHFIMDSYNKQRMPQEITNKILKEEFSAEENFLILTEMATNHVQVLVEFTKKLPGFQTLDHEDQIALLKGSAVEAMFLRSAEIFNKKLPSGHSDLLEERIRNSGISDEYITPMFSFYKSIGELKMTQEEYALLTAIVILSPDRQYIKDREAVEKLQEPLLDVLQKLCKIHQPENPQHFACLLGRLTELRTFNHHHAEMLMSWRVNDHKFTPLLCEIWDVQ
Retinoic acid receptor alpha (Homo sapiens), sequence (P10276 whole entry, looked up): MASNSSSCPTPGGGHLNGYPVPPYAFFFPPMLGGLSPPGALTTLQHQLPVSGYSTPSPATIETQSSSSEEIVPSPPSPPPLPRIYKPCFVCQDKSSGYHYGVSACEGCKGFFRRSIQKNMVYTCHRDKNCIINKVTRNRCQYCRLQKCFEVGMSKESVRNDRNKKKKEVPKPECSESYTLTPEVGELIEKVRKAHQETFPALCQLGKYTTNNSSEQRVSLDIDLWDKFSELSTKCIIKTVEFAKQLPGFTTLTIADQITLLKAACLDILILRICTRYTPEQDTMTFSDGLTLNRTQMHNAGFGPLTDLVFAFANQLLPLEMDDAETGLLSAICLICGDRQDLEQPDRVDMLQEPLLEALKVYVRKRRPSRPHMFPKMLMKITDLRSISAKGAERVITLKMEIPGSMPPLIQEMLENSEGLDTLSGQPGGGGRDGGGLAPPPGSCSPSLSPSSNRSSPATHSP

Turning to `CCCCSCCCC`, the call in assay [1], in assay [2], in [3], in [4], in assay [5] and in [6] was inactive. The outcome in assay [7], in [8], in [9], in [10], in assay [11] and in assay [12] was inactive. In addition, the outcome in assay [13], in assay [14], in assay [15], in assay [16] and in [17] was inactive.

With `COC(C)(C)CCO`, the result in assay [1], in [2], in assay [3], in [4], in assay [5] and in assay [6] was inactive. For the same compound, the call in assay [7], in assay [8], in assay [9], in assay [10], in assay [11] and in assay [12] was inactive. For the same compound, the call in assay [13], in assay [14], in assay [15], in assay [16] and in [17] was inactive.

For `CC=Cc1ccc(OC)c(OC)c1`, the compound was classed as inactive in [1], in [2], in assay [3], in assay [18], in [5] and in assay [6]. Also, the compound was classed as inactive in assay [7], in assay [9], in assay [10], in assay [11], in [12] and in assay [13]. Further, the outcome in assay [14], in assay [19], in assay [15], in assay [16], in assay [17] and in [20] was inactive.

`CCCCCC(=O)CC`: the result in assay [1], in assay [2], in [3], in assay [18], in assay [5] and in assay [6] was inactive. Further, the outcome in assay [7], in [9], in assay [10], in [11], in assay [13] and in assay [14] was inactive. Moreover, the compound was called inactive in [19], in [15], in assay [16], in assay [17] and in assay [20].

Consider `CC1=C(Br)C(=O)C(Br)=C/C1=C(/c1ccccc1S(=O)(=O)O)c1cc(Br)c(O)c(Br)c1C`, for which the compound was classed as inactive in [1], in assay [2], in assay [3], in [5], in assay [6] and in [7]. The result in assay [8], in assay [9], in [10], in [11], in assay [12] and in assay [14] was inactive. The call in [19], in assay [15], in [16], in [17] and in assay [20] was inactive. For the same compound, in [4], the AC50 is 51.1 µM (active).

Turning to `CC(=O)O[C@@H]1CC2CCC1(C)C2(C)C` (some centres undefined), the outcome in assay [1], in [2], in [3], in assay [4], in [5] and in [6] was inactive. Further, the result in [7], in assay [8], in assay [9], in [10], in assay [11] and in assay [12] was inactive. For the same compound, the compound was classed as inactive in [13], in [14], in [19], in [15], in [16] and in assay [17]. In addition, the result in assay [20] was inactive.

With `C[C@H]1C[C@@H](O)CC(C)(C)C1`, the compound was called inactive in assay [1], in [2], in assay [3], in assay [4], in assay [5] and in assay [6]. For the same compound, the outcome in assay [7], in assay [9], in assay [10], in [11], in [12] and in [13] was inactive. Also, the compound was called inactive in assay [14], in assay [19], in [15], in assay [16], in [17] and in assay [20].

The values above are taken from PubChem BioAssay (EPA / NIEHS).
